Results published in PMC7862700, “An all-to-all approach to the identification of sequence-specific readers for epigenetic DNA modifications on cytosine”.

Key:
Assay in all cases: DAPPL (digital affinity profiling via proximity ligation, sequencing); 10 mM Tris-HCl pH 7.5, 50 mM NaCl, 1 mM DTT, 4% glycerol, room temperature, 30 min; GST-TFs on glutathione beads, 16-mer random dsDNA library, 0.1% formaldehyde crosslink after washing; high values mean tight binding
Settings in all cases: protein: recombinant; tags: N-terminal GST; dsDNA, one strand shown
FEV = biological target: T1, FEV (Homo sapiens, UniProt Q99581 1-238)
T1 sequence: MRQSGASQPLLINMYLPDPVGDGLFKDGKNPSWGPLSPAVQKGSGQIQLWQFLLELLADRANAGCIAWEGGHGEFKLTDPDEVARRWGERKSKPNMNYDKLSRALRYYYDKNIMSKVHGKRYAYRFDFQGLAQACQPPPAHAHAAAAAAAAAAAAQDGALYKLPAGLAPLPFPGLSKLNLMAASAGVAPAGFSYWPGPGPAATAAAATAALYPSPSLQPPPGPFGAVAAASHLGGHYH
Procedure, shortened: (§1)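 Yeast served to express human transcription factors as GST fusions, which were then captured on glutathione beads and labelled with DNA barcodes. Pooled with a tag-only sample, they were incubated with 200 nmole of a 16-mer random double-stranded DNA library for 30 min at room temperature in Tris/NaCl/DTT/glycerol buffer, washed, crosslinked with 0.1% formaldehyde, ligated by proximity, amplified by PCR and sequenced. Dividing each hexamer's read frequency for a factor by its frequency for the tag-only sample gives the binding signal.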

ETV5 = ETV5 (Homo sapiens, UniProt P41161 1-510)
Procedure, shortened: as §1

SPIC = biological target: T2, SPIC (Homo sapiens, UniProt Q8N5J4 1-248)
T2 sequence: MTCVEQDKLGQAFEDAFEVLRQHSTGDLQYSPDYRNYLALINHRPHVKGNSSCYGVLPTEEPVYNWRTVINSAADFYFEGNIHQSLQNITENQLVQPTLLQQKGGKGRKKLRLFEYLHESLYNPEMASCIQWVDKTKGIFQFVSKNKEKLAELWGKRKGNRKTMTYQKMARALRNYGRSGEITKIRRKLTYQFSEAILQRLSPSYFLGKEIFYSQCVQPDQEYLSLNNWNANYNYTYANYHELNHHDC
Procedure, shortened: as §1

ELF4 = ELF4 (Homo sapiens, UniProt Q99607 1-663)
Procedure, shortened: as §1

ELK4 = biological target: T3, ELK4 (Homo sapiens, UniProt P28324-2 1-405)
T3 sequence: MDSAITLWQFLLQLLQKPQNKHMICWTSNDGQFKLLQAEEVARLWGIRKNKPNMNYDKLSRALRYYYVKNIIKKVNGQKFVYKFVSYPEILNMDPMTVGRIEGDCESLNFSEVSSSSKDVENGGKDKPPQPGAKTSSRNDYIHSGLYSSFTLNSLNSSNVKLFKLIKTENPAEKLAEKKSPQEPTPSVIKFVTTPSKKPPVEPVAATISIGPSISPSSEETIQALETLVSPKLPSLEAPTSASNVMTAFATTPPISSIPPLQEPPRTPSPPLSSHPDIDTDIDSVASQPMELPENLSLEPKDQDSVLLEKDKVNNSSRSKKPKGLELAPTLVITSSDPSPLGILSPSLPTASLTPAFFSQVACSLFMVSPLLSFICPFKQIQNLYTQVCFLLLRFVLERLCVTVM
Procedure, shortened: as §1

ETV2 = biological target: T4, ETV2 (Homo sapiens, UniProt O00321 1-342)
T4 sequence: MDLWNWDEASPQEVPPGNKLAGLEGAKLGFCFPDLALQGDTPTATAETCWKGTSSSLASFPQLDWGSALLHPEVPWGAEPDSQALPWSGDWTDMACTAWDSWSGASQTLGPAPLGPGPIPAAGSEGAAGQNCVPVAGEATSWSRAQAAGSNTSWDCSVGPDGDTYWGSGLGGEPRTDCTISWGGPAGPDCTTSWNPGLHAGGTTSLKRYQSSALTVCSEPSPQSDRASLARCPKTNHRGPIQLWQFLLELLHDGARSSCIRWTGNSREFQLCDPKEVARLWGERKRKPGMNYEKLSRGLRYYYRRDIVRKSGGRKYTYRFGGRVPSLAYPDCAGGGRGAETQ
Procedure, shortened: as §1

ELF3 = biological target: T5, ELF3 (Homo sapiens, UniProt P78545 1-371)
T5 sequence: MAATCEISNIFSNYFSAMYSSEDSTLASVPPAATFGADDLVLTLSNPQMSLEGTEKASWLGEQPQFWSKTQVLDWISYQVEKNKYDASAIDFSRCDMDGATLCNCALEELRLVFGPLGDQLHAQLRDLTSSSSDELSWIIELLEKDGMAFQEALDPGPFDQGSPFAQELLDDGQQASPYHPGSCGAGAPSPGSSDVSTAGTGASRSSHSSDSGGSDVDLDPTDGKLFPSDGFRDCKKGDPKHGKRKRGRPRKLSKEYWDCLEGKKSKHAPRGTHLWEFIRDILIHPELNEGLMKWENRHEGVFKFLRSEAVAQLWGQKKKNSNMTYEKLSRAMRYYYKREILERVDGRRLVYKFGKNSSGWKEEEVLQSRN
Procedure, shortened: as §1

ETV1 = ETV1 (Homo sapiens, UniProt P50549 1-477)
Procedure, shortened: as §1

ERF = biological target: T6, ERF (Homo sapiens, UniProt P50548 1-548)
T6 sequence: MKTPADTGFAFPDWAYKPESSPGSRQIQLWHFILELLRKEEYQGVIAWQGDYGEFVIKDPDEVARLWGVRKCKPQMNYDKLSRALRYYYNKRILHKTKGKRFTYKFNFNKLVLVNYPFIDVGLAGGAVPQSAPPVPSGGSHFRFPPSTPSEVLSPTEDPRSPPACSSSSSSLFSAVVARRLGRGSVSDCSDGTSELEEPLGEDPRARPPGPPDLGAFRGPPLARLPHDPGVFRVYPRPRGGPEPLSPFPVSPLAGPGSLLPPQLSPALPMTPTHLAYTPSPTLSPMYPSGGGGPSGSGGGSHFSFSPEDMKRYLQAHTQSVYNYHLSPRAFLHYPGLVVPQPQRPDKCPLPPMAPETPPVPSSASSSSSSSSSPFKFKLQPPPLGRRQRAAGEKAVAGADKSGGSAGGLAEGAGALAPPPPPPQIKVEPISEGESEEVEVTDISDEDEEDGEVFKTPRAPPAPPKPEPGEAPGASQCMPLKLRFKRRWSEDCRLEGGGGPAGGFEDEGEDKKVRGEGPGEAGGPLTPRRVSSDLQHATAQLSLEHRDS
Procedure, shortened: as §1

ETV3L = biological target: T7, ETV3L (Homo sapiens, UniProt Q6ZN32 1-361)
T7 sequence: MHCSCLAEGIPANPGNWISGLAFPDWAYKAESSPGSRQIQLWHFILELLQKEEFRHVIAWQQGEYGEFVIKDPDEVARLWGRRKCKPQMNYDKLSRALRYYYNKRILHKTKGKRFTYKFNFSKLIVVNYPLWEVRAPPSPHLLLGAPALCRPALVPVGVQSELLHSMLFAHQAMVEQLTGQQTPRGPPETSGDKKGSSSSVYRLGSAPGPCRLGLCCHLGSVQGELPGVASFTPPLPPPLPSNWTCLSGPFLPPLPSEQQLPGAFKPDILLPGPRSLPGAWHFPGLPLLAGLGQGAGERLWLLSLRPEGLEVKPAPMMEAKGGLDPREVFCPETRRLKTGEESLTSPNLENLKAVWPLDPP
Procedure, shortened: as §1

SPDEF = biological target: T8, SPDEF (Homo sapiens, UniProt O95238 1-335)
T8 sequence: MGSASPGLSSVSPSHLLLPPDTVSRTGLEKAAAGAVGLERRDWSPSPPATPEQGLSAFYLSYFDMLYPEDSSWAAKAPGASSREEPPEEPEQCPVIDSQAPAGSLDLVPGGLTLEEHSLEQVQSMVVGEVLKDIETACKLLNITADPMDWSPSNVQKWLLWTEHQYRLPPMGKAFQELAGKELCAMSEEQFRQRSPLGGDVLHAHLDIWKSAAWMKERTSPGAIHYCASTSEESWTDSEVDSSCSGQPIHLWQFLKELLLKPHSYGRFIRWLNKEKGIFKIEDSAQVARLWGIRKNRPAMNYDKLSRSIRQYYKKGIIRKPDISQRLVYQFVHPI
Procedure, shortened: as §1

ELF5 = biological target: T9, ELF5 (Homo sapiens, UniProt Q9UKW6-2 1-255)
T9 sequence: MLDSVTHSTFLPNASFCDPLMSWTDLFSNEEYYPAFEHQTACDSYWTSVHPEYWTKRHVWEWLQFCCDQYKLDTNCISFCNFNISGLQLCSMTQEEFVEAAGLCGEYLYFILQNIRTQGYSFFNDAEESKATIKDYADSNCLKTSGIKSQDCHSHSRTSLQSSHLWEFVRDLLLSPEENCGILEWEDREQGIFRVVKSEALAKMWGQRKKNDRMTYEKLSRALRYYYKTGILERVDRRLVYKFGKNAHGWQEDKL
Procedure, shortened: as §1

ETV3 = biological target: T10, ETV3 (Homo sapiens, UniProt P41162-2 1-143)
T10 sequence: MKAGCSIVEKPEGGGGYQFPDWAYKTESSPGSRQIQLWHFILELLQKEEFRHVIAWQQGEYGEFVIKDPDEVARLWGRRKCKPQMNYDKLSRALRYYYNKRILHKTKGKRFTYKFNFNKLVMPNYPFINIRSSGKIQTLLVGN
Procedure, shortened: as §1

ETV6 = ETV6 (Homo sapiens, UniProt P41212 1-452)
Procedure, shortened: as §1

ETS2 = biological target: T11, ETS2 (Homo sapiens, UniProt P15036 1-469)
T11 sequence: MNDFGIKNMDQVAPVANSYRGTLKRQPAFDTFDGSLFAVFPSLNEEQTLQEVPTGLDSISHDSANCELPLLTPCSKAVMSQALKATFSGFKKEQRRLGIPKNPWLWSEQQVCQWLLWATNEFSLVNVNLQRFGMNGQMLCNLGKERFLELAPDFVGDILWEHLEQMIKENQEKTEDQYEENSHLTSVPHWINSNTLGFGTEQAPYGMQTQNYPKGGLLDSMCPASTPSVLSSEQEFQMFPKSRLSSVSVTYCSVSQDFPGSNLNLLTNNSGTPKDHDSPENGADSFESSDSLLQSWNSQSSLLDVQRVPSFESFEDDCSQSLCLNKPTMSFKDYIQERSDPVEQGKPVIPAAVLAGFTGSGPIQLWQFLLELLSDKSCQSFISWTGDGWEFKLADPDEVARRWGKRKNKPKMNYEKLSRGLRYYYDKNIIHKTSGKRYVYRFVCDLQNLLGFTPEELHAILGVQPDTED
Procedure, shortened: as §1

ETV7 = biological target: T12, ETV7 (Homo sapiens, UniProt Q9Y603 1-341)
T12 sequence: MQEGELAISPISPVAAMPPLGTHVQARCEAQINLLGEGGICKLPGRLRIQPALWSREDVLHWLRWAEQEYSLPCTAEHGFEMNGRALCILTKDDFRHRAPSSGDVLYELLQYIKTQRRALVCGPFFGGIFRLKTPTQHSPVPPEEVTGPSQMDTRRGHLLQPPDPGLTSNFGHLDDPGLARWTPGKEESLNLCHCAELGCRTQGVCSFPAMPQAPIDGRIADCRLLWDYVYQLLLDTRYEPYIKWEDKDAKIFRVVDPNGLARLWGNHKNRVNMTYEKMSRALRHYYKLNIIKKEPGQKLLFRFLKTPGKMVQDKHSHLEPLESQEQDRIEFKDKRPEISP
Procedure, shortened: as §1

ETV5, sequence (P41161 whole entry): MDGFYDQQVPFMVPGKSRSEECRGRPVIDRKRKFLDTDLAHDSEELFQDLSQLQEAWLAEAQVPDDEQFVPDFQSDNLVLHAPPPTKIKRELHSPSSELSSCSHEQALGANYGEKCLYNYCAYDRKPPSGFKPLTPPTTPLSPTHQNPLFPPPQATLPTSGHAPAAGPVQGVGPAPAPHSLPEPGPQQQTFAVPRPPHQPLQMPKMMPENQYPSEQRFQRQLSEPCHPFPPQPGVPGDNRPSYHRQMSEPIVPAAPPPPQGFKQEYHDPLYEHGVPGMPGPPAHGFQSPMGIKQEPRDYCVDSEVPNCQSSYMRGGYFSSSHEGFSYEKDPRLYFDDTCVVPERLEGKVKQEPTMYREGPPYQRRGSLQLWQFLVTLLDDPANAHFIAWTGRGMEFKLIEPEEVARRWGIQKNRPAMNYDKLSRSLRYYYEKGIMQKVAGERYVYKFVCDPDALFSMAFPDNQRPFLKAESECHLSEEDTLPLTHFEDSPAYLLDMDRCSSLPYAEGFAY
ELF4, sequence (Q99607 whole entry): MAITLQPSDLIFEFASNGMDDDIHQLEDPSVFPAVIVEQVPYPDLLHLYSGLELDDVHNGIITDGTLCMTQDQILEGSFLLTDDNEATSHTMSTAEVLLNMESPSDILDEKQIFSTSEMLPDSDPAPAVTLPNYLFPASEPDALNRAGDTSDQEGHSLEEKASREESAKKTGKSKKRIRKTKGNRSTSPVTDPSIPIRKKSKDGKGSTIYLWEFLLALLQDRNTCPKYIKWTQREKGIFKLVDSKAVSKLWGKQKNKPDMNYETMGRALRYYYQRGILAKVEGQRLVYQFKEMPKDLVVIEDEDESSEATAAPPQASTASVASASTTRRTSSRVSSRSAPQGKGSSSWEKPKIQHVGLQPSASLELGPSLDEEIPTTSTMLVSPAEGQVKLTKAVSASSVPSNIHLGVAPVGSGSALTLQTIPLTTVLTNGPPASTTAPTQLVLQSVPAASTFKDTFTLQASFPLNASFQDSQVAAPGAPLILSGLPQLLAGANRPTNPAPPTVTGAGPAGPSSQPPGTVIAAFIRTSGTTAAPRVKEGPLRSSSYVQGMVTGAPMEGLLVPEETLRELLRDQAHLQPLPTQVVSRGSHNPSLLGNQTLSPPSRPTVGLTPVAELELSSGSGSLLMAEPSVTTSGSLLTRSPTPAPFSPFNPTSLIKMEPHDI
ETV6, sequence (P41212 whole entry): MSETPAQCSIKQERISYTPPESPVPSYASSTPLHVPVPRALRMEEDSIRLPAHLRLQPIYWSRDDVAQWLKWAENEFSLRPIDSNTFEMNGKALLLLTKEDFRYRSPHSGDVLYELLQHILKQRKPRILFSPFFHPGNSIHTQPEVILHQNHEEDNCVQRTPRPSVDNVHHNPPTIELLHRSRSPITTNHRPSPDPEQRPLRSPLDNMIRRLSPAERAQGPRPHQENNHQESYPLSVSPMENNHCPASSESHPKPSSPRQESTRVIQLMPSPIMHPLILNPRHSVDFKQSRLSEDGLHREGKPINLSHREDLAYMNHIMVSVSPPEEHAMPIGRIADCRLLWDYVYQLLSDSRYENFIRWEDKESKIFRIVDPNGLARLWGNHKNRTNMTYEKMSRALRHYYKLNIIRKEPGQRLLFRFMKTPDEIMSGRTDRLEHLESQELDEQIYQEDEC
ETV1, sequence (P50549 whole entry): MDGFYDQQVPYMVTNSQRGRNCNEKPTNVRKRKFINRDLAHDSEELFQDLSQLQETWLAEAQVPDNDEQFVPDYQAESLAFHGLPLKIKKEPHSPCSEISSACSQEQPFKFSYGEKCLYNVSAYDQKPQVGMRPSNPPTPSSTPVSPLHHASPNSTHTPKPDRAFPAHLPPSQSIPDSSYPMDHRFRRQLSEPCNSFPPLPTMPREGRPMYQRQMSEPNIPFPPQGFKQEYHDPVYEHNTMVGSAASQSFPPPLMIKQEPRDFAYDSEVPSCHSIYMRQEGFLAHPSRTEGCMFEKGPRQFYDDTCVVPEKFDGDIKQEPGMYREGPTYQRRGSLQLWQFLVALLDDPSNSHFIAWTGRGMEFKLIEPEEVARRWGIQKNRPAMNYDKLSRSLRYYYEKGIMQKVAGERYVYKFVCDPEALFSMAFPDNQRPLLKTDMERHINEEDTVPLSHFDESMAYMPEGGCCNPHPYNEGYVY

For CACCAA, the binding signal (FEV) was 1.12 fold enrichment (6-mer frequency, TF over GST control), the binding signal (ETV5) was 1.1 fold enrichment (6-mer frequency, TF over GST control) and the binding signal (SPIC) was 1.12 fold enrichment (6-mer frequency, TF over GST control). The binding signal (ELF4) was 1.12 fold enrichment (6-mer frequency, TF over GST control), the binding signal (ELK4) was 1.13 fold enrichment (6-mer frequency, TF over GST control) and the binding signal (ETV2) was 1.12 fold enrichment (6-mer frequency, TF over GST control). For the same sequence, the binding signal (ELF3) was 1.1 fold enrichment (6-mer frequency, TF over GST control), the binding signal (ETV1) was 1.01 fold enrichment (6-mer frequency, TF over GST control) and the binding signal (ERF) was 1.18 fold enrichment (6-mer frequency, TF over GST control). The binding signal (ETV3L) was 1.06 fold enrichment (6-mer frequency, TF over GST control), the binding signal (SPDEF) was 1.03 fold enrichment (6-mer frequency, TF over GST control) and the binding signal (ELF5) was 1.03 fold enrichment (6-mer frequency, TF over GST control). The binding signal (ETV3) was 1.1 fold enrichment (6-mer frequency, TF over GST control) and the binding signal (ETV6) was 1.07 fold enrichment (6-mer frequency, TF over GST control).

In the case of ACACCA, the binding signal (FEV) is reported as 1.03 fold enrichment (6-mer frequency, TF over GST control), the binding signal (ETV5) is reported as 1.04 fold enrichment (6-mer frequency, TF over GST control) and the binding signal (SPIC) is reported as 1.13 fold enrichment (6-mer frequency, TF over GST control). For the same sequence, the binding signal (ELF4) was 1.02 fold enrichment (6-mer frequency, TF over GST control), the binding signal (ELK4) was 1.08 fold enrichment (6-mer frequency, TF over GST control) and the binding signal (ETV2) was 1.05 fold enrichment (6-mer frequency, TF over GST control). The binding signal (ELF3) was 1.01 fold enrichment (6-mer frequency, TF over GST control), the binding signal (ETV3L) was 1.04 fold enrichment (6-mer frequency, TF over GST control) and the binding signal (ELF5) was 1.01 fold enrichment (6-mer frequency, TF over GST control). For the same sequence, the binding signal (ETV3) was 1.02 fold enrichment (6-mer frequency, TF over GST control).

GTATCA was tested, and the binding signal (FEV) was 1.04 fold enrichment (6-mer frequency, TF over GST control), the binding signal (ETV5) was 1.01 fold enrichment (6-mer frequency, TF over GST control) and the binding signal (SPIC) was 1.03 fold enrichment (6-mer frequency, TF over GST control). For the same sequence, the binding signal (ELF4) was 1.05 fold enrichment (6-mer frequency, TF over GST control), the binding signal (ELK4) was 1.12 fold enrichment (6-mer frequency, TF over GST control) and the binding signal (ETV2) was 1.12 fold enrichment (6-mer frequency, TF over GST control). For the same sequence, the binding signal (ELF3) was 1.17 fold enrichment (6-mer frequency, TF over GST control), the binding signal (ETV1) was 1.05 fold enrichment (6-mer frequency, TF over GST control) and the binding signal (ETV3L) was 1.09 fold enrichment (6-mer frequency, TF over GST control). For the same sequence, the binding signal (ETS2) was 1.05 fold enrichment (6-mer frequency, TF over GST control), the binding signal (SPDEF) was 1.08 fold enrichment (6-mer frequency, TF over GST control) and the binding signal (ETV7) was 1.04 fold enrichment (6-mer frequency, TF over GST control). The binding signal (ELF5) was 1.03 fold enrichment (6-mer frequency, TF over GST control), the binding signal (ETV3) was 1.09 fold enrichment (6-mer frequency, TF over GST control) and the binding signal (ETV6) was 1.01 fold enrichment (6-mer frequency, TF over GST control).
